High-throughput results as filed in PubChem.
Methyltransferases: Primary Screen for Target Class Profiling of Small Molecule Inhibitors of Methyltransferases; purified enzyme, MTase-Glo SAH luminescence; active compounds read low; calls only at 40 µM; 25,000 compounds, 3.9% hits; AID 1745853, 2022; call rule not given here
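Each enzyme was assayed with SAM and its substrate. SAH formation detected by MTase-Glo luminescence; single-point 40 uM screen[…].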
MTase-Glo counter: Counterscreen for Target Class Profiling of Small Molecule Inhibitors of Methyltransferases. MTase-Glo coupled enzymes, SAH conversion luminescence, no MTase. 180 compounds, 6% hits. shares compounds with Methyltransferases. Potency, µM (titrated, usually from 57.3 µM), inactives show at the highest dose activity change, negative = inhibition, usual class: inhibitors; active means well fitted inhibition curve with a large enough effect; inconclusive means small, poorly fitted or top-dose-only effect; further: potency means the concentration at half of the fitted maximal effect
An asterisk follows results filed as active; i = inactive; ? = inconclusive; + = active, no number; [ ] = remark or other dose. The full list was thinned out, with hits kept by preference. On the % scale 0 is the no-effect control and ±100 the full control effect.

SMILES	Methyltransferases	others
O=C(Cn1c(=O)oc2cc(S(=O)(=O)N3CCCC3)ccc21)NCCc1ccccc1	i
Cc1nn(C(=O)CCC(=O)N2CCC(Cc3nncn3CC3CC3)CC2)c2ccccc12	+	MTase-Glo counter=-1%
CCCOc1ccc(CN2C(=O)c3cc4occc4n3CC2(C)C(=O)NC2CCCC(C)C2C)cc1 (stereo not drawn)	i
CCCC1c2ccc(C)n2CCN1C(=O)Nc1ccccc1C(F)(F)F (stereo not drawn)	i
Cc1ccc(NS(=O)(=O)c2cc3c(cc2Cl)n(C)c(=O)n3C)cc1F	i
C[S+](=O)([O-])N1CCC(Cn2ccc3c(N4CCOCC4)nc(-c4cccc5[nH]ncc45)cc32)CC1	+	MTase-Glo counter=4%
Cc1ccc(Cn2c(=O)c3ccccc3n3c(SCC(=O)Nc4ccc(C)cc4C)nnc23)cc1	i
CCCC1c2ccc(C)n2CCN1C(=O)Nc1cc(OC)cc(OC)c1 (stereo not drawn)	i
CNc1nccc(-c2cccnc2Oc2cc(C(=O)Nc3cccc(C(F)(F)F)c3)ccc2C)n1	i
CN1C(=O)c2cc(C(=O)NCCc3cccs3)nn2CC1(C)C(=O)NC1CCCCCC1 (stereo not drawn)	i
COC(=O)CNC(=O)NCCc1ncc(C)n1C1CCCC1	i
CC(C)OCCCn1c(=O)c2ccccc2n2c(CCC(=O)NCCc3ccc(Cl)cc3)nnc12	i
O=C(c1ccc(C2CCCNC2)cc1)N1CCN(c2ccncc2)CC1 (stereo not drawn)	+	MTase-Glo counter=-3%
CCCSCCCNC(=O)c1cc2n(n1)CC(C)(C(=O)NC1CCCCC1)N(C)C2=O (stereo not drawn)	i
COC1CCN(c2cc(-c3ccsc3)nc3c(C)noc23)CC1	+	MTase-Glo counter=-5%[85.7 µM]
O=C(CCc1nnc2n(CCc3ccccc3)c(=O)c3ccccc3n12)N1CCC(Cc2ccccc2)CC1	i
Cc1cc(-c2nc3ccncc3[nH]2)c(C)[nH]1	+	MTase-Glo counter=-3%[114 µM]
CC(C)CCNC(=O)C1(C)Cn2c(cc3ccccc32)C(=O)N1c1cccc(Cl)c1 (stereo not drawn)	i
COc1ccc(CN2C[C@@H](CO)[C@H](c3ccncc3)C2)c(OC)c1	+	MTase-Glo counter=4%
CCC(C)NC(=O)c1ccc2c(=O)n(CC(C)C)c3nn(CC(=O)NC4CCCC4)c(=O)n3c2c1 (stereo not drawn)	i
CCN(CC)c1nc2c(-c3cccc(F)c3)nnn2c2ccccc12	i
COc1ccc(-c2cc3n(n2)CC(C)(C(=O)NCc2ccccc2OC)N(c2ccc(F)cc2)C3=O)cc1 (stereo not drawn)	i
CCOC(=O)c1cc2n(n1)CC(C)(C(=O)NC1CCCCCC1)N(c1ccc(C)c(F)c1)C2=O (stereo not drawn)	i
CCCN1C(=O)c2c(C(=O)NCc3ccc(OC)cc3)ncn2CC1(C)C(=O)NCCC(C)C (stereo not drawn)	i
COc1ccc(CCN2C(=O)c3cc4occc4n3CC2(C)C(=O)NC2CCC(C)CC2)cc1OC (stereo not drawn)	i
SMILES	Methyltransferases	others
COc1cc(/C=C/C(=O)O[C@@H]2C[C@@](O)(C(=O)O)C[C@@H](O)[C@@H]2O)ccc1O	i
COc1ccc(OC)c2c1cc1n2CC(C)(C(=O)NC2CCC(C)CC2)N(Cc2cccnc2)C1=O (stereo not drawn)	i
COc1cccc(Nc2cc3c(cn2)CN(Cc2cccnc2)CCN3)c1	+	MTase-Glo counter=-5%[85.7 µM]
O=C(NCc1ccc(F)cc1)c1ccc2c(=O)nc3c(-c4cccc(F)c4)n[nH]n3c2c1	i
Cc1ccccc1-c1[nH]nc2ncc(-c3c(C)noc3C)nc12	+	MTase-Glo counter=-4%[85.7 µM]
COC(=O)c1ncn2c1C(=O)N(c1ccc(OC)c(OC)c1)C(C)(C(=O)NCc1ccccc1OC)C2 (stereo not drawn)	i
CCCn1c(=O)c2ccccc2n2c(SCc3ccccc3)nnc12	i
CC1CC(C)CN(S(=O)(=O)c2ccc3c(c2)oc(=O)n3CC(=O)NCc2ccco2)C1 (stereo not drawn)	i
Cc1ccccc1-c1cc(O)c2c(c1)CN(C(=O)C1CCNCC1)CCO2	i
Nc1nc(N)c(N=O)c(OCC2CCCCC2)n1	i
CCCN1C(=O)c2cc(C(=O)NCc3ccccc3F)nn2CC1(C)C(=O)NC1CCCC1 (stereo not drawn)	i
Cc1ccc([C@@H]2CN(c3cc(N4CCC(O)CC4)ncn3)C[C@H]2N(C)C)cc1	+	MTase-Glo counter=-3%
Cc1c(Cl)cccc1N1C(=O)c2cc3sccc3n2CC1(C)C(=O)NC1CCCCCC1 (stereo not drawn)	i
CCCn1c(=O)c2ccccc2n2c(SCc3ccc(F)cc3)nnc12	i
CCOC(=O)c1cc2n(n1)CC(C)(C(=O)NC1CCCCC1)N(c1cc(C)cc(C)c1)C2=O (stereo not drawn)	i
NC(=O)C1CCN(c2nc3c(-c4cccc(F)c4)nnn3c3ccc(Cl)cc23)CC1	i
Clc1ncoc1-c1c[nH]c2ccccc12	i
CC1(C(=O)NC2CCCCCC2)Cn2c(cc3occc32)C(=O)N1CCN1CCCC1 (stereo not drawn)	i
CCc1cccc(CC)c1NC(=O)c1nn(C)c2c1CCc1cnc(Nc3ccc(C(=O)NC4CCN(C)CC4)cc3OC(F)(F)F)nc1-2	i
CCOc1ccc(C(=O)Cn2nc3n(C)c(=O)c4ccc(C(=O)NC5CCCC5)cc4n3c2=O)cc1	i
O=C(CCc1nnc2n(Cc3ccc(F)cc3)c(=O)c3ccccc3n12)NCc1ccccc1Cl	i
Cc1cc2c(cc3n2CC(C)(C(=O)NC2CCCCC2)N(Cc2cccc(Cl)c2)C3=O)o1 (stereo not drawn)	i
CCOC(=O)c1cc2n(n1)CC(C)(C(=O)NC1CCCCCC1)N(Cc1ccc3c(c1)OCO3)C2=O (stereo not drawn)	i
CN1C(=O)c2cc(C(=O)NCCCc3ccccc3)nn2CC1(C)C(=O)NC1CCCCC1 (stereo not drawn)	i
CCCN(CCC)CCN1C(=O)c2cc3sccc3n2CC1(C)C(=O)NC1CCCCCC1 (stereo not drawn)	i
SMILES	Methyltransferases	others
C=C1C(=O)OC2/C=C(\CO)CC/C=C(\C=O)C(OC)C(OC(=O)C(C)CC)C12 (stereo not drawn)	+
COc1cccc(CN2C(=O)c3nc4ccccc4n3CC2(C)C(=O)NC2CCCCCC2)c1OC (stereo not drawn)	i
Cc1noc(C)c1-c1cc2c(cc(C)n2CCN(C)C)c(Nc2ccncn2)n1	+	MTase-Glo counter=-3%[85.7 µM]
C/C=C/c1ccc2oc(-c3ccc(O)c(OC)c3)c(C)c2c1	i
CCN(Cc1ccccc1)C(=O)CN(C)S(=O)(=O)c1ccc2[nH]c3c(c2c1)CCCC3	i
COc1ccc(C(=O)N[C@@H]2CN(C(=O)Nc3cccc(C(F)(F)F)c3)CCC[C@H]2O)cc1	i
CCc1cc2c(cc3n2CC(C)(C(=O)NC2CCCCC2)N(CCCN2CCCCC2)C3=O)s1 (stereo not drawn)	i
CC(C)NC(=O)CSc1nnc2n(CCc3ccccc3)c(=O)c3ccccc3n12	i
CCCN1C(=O)c2cc(C(=O)NCCCN3CCOCC3)nn2CC1(C)C(=O)NC1CCCC1 (stereo not drawn)	i
CC1=CC(=O)C2C(C)(C)CCC[C@]2(C)[C@H]1CO (stereo partly drawn)	i
CC(=O)Nc1cc(-c2cc(C(=O)NCc3cccnc3)c3c(c2)N(C)CCO3)ccn1	+	MTase-Glo counter=1%[85.7 µM]
